Source: PubChem BioAssay (National Center for Advancing Translational Sciences (NCATS))
GLP1R cytotox = cytotoxicity counter-screen for GLP-1 receptor inverse agonists; HEK293 cAMP-luciferase reporter cells, luminescence, 24 h; Potency, µM (series often up to 38.3 µM), for the others: at the top dose activity change, negative = inhibition, hits mostly inhibitors; 0.13% of 410,000 active;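 further: loss of luciferase light is scored as toxicity; potency means the concentration at half of the fitted maximal effect; on the % scale 0 is the no-effect control and ±100 the full control effect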
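1536-well qHTS counterscreen of the MLSMR; 200 cells/uL, 12 h pre-incubation, 23 nL cpd, 24 h at 37 deg C 5% CO2, luciferase detection reagent, 12 min RT, luminescence. Inhibition = undesired.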
GLS inhibitor = inhibitors of human glutaminase (GLS). GLS enzymatic activity, qHTS titration. Potency, µM (top dose mostly 45.5 µM), for the others: top-dose activity change, negative = inhibition, hits mostly inhibitors. 0.21% of 410,000 active; further: potency means the concentration at half of the fitted maximal effect; on the % scale 0 is the no-effect control and ±100 the full control effect
Target sequence (O94925 whole entry, looked up): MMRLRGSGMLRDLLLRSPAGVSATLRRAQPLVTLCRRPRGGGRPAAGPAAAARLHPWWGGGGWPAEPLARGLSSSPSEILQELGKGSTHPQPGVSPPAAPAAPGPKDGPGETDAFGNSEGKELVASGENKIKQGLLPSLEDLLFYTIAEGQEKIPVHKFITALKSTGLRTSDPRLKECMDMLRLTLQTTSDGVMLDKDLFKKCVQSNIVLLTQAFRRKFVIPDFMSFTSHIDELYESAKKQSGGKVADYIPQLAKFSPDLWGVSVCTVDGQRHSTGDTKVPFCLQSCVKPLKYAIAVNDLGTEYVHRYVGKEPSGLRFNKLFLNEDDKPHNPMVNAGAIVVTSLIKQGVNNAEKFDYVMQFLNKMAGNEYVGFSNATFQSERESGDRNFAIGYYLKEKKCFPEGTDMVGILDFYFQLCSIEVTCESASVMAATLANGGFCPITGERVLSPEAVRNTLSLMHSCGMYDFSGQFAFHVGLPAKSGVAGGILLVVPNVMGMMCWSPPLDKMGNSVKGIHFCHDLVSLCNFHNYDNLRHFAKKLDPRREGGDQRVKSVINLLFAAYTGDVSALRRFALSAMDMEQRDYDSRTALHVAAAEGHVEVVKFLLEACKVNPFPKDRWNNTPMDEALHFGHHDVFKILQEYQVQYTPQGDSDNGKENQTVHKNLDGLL
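Coupled fluorescence readout: glutamate oxidase/HRP/Amplex Red detect glutamate formed by hKGA from L-glutamine (1 mM solution added). Buffer 45 mM KH2PO4 pH 8.2, 0.02% Tween-20; reads at t0 and 30 min RT.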
KCNH2 3.1 inh = blocks the human KCNH2 3.1 channel isoform; U2OS KCNH2 3.1, thallium flux FluxOr; stronger effect = lower value; activity change, % (tested at about 1.8 µM); 0.95% of 340,000 active; AID 720553;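 active means maximum activity change below -70%; inconclusive means maximum activity change from -70% to -50%; inactive means maximum activity change above -50%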;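 further: thallium influx rate constant from kinetic fluorescence after stimulation buffer; on the % scale 0 is the no-effect control and ±100 the full control effect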
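Thallium flux read-out: FluxOr dye with Red40 quencher in HBSS/HEPES, 45 min at RT. Rate constants from kinetic reads were normalized to positive and negative DMSO controls. Cells: U2OS virally expressing the 3.1 isoform.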
KCNH2 WT inh = blocks the wildtype human KCNH2 potassium channel. U2OS, BacMam KCNH2, thallium flux FluxOr; stronger effect = lower value. 0.37% of 340,000 active. activity change, % at 1.84 µM. Q12809;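 active means maximum activity change below -70%; inconclusive means maximum activity change between -70% and -50%; inactive means maximum activity change above -50%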; further: on the % scale 0 is the no-effect control and ±100 the full control effect
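U2OS cells transduced with wild-type KCNH2 virus are loaded with FluxOr dye for 45 min, and thallium flux is measured in kinetic reads before and after stimulation buffer. Rate constants are normalized to DMSO controls.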
GLP1R ag = GLP-1 receptor (human) agonism; P43220; HEK293 GLP-1R CRE-luciferase, luminescence, 4-6 h; cells express a hypersensitive GLP-1R form; 0.007% of 380,000 active; Potency, µM (titrated, usually from 45.6 µM), for inactives: at the top dose activation, most hits filed as activators; further: potency means the concentration at half of the fitted maximal effect; % of control where 0% means no effect
GLP-1R inv ag = inverse agonists of human GLP-1 receptor; P43220; HEK293 GLP-1R CRE-luciferase, luminescence, 24 h; GLP-1R form is constitutively active; Potency, µM (doses to about 38.3 µM), for inactives: at the highest dose activity change, negative = inhibition, actives largely listed as inhibitors; 1.6% of 410,000 active; AID 624417; further: potency means the concentration at half of the fitted maximal effect; on the % scale 0 is the no-effect control and ±100 the full control effect; nearly all actives have a fitted effect of over 55% in size
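Seeding at 200 cells/uL, 12 h culture, 24 hr compound treatment, then luciferase reagent and a luminescence read; cells are HEK293 stably expressing a constitutively active GLP-1R plus cAMP-responsive luciferase.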
* marks the source's active call; other numbers are inactive results; ? = inconclusive; · = no result given; [ ] = dose if it differs, or a comment. Hits are enriched below; roughly 2.8% of the tested compounds scored in any of these assays. Unless noted, the call rests on the fitted dose curve; in most records, active means well fitted curve in the direction sought with a large enough effect; inconclusive means small, poorly fitted or top-dose-only effect, or another doubt; inactive means no such curve, though single readings can be large; an effect the other way counts as inactive or inconclusive.

SMILES	GLP1R cytotox	GLS inhibitor	KCNH2 3.1 inh	KCNH2 WT inh	GLP1R ag	GLP-1R inv ag
Cc1ccc(CNC(=O)c2c[nH]c3ccc(S(=O)(=O)Nc4ccc(C(C)C)cc4)cc3c2=O)cc1	-9.6%	-10.5%	·	·	·	?
COc1cc(C)ccc1OCc1cc(C(=O)N(Cc2c(C)nn(C)c2C)C2CC2)no1	-13.5%	-4.0%	-5.9	-15.9	-4.7%	-10.9%
COc1ccccc1-c1c(C)nn2c(N3CCCCCC3)cc(C)nc12	-20.4%	0.9%	10.9	-249.7*	-1.4%	?
Cn1c(NCc2cccnc2)nc2c1c(=O)n(Cc1ccccc1F)c(=O)n2C	8.7%	?	15.7	-5.0	0.4%	0.0%
CN(C)S(=O)(=O)N(CC(=O)NCCSCc1ccc(Cl)cc1Cl)c1ccccc1	2.2%	-10.7%	·	·	18.6%	?
COc1ccc2c(c1)C(=O)CCC2c1ccccc1 (centres undefined)	-5.7%	-0.2%	-119.7*	8.0	-5.7%	?
CCOC(=O)c1[nH]c2c(c1Cc1ccccc1OC)C(=O)CC(c1ccc(OC)cc1)C2 (centres undefined)	-2.6%	9.1%	·	·	·	-23.2%
COc1cc(NC(=O)c2nn(-c3ccc(F)cc3)c(=O)n(C)c2=O)cc(OC)c1OC	9.6%	-10.0%	·	·	·	15.6%
CCOc1ccccc1NC(=O)C(Cc1ccccc1)NS(=O)(=O)c1ccc(Br)s1 (centres undefined)	-6.7%	-11.3%	·	·	-13.4%	11.2µM*
COc1ccc(NC(=O)c2cc(S(=O)(=O)NCC3COc4ccccc4O3)ccc2F)cc1 (centres undefined)	-25.8%	3.9%	-15.7	20.7	2.3%	?
O=C(Nc1cccc(Cl)c1)c1nc[nH]c1C(=O)Nc1ccccc1F	-1.2%	-3.8%	18.7	-70.7*	-0.3%	24.5%
CCOC(=O)c1c(NC(=O)CN2CCN(C)CC2)sc(C(=O)Nc2ccccc2)c1C	-13.4%	-1.5%	2.1	2.9	17.5%	12.6µM*
COc1cc(C(=O)OCC(=O)NC(=O)NCc2ccccc2)ccc1OC(F)F	-0.3%	3.5%	4.7	-12.2	0.7%	13.4%
O=C1CCCC(O)=C1N=Nc1ccc(C(=O)O)cc1	-32.5%	11.2µM*	6.3	-8.9	-1.2%	3.5%
Cc1ccc(OCC(=O)c2c(N)n(C)c(=O)n(C)c2=O)c([N+](=O)[O-])n1	4.0%	14.1µM*	-7.7	4.0	-6.6%	10.2%
Fc1ccc(C(NCCc2ccc(Cl)cc2)c2nnc(-c3ccccc3)o2)c(Cl)c1 (centres undefined)	1.1%	1.7%	·	·	·	10µM*
N#Cc1nc(COc2ccc(Cl)cc2)oc1N1CCN(Cc2ccccc2)CC1	-12.3%	7.8%	·	-5.3	-2.1%	?
O=C(NC1CC1)C1=C[C@H](c2ccccc2)C[C@H](OCc2ccc(CO)cc2)O1	1.4%	-2.6%	-181.4*	-10.8	1.0%	4.2%
CC1CCc2c(sc(NC(=O)c3cc(-c4ccc(Br)cc4)on3)c2C(N)=O)C1 (centres undefined)	1.5%	-9.3%	·	·	·	0.9%
Cc1ccc(OC(C)C(=O)Nc2ccc(Cl)cn2)c([N+](=O)[O-])n1 (centres undefined)	5.4%	0.4%	2.0	-4.5	24.7%	140.8%
Cc1ccc(N(Cc2ccccc2)C(=O)c2ccc(Cl)c(S(=O)(=O)N3CCOCC3)c2)cc1	7.6%	0.1%	-45.0	22.1	1.7%	11.2µM*
COc1ccccc1NC(=O)C1=C(C)Nc2nc3ccccc3n2C1c1cccc(OC)c1OC (centres undefined)	-7.9%	-0.4%	·	·	-0.7%	-9.2%
Cc1cccc(COC[C@H](Cc2ccccc2)N2CCN(C(=O)c3cc(Cl)cc(Cl)c3)CCC2=O)c1	?	-0.5%	·	·	-2.4%	11.2µM*
CC(C)CC(=O)Nc1ncc([N+](=O)[O-])s1	-21.6%	?	14.0	0.2	0.2%	?
Cc1ccc(S(=O)(=O)N2CCCCC2)cc1C(=O)N(CCc1ccccc1)Cc1ccccc1	10.3%	-1.0%	-18.7	-5.3	-5.8%	4.47µM*
SMILES	GLP1R cytotox	GLS inhibitor	KCNH2 3.1 inh	KCNH2 WT inh	GLP1R ag	GLP-1R inv ag
CC1(Cc2ccccc2Cl)C(=O)Nc2ccc(OC(F)(F)F)cc21 (centres undefined)	4.1%	2.3%	·	·	-0.3%	10µM*
Cc1ccccc1C(=O)Nc1cccc(NC(=O)c2ccc(C(C)(C)C)cc2)c1	-15.4%	-5.8%	·	·	·	7.94µM*
CCOC(=O)c1cnc(-n2nc(C)cc2C)nc1Nc1ccc(N(C)C)cc1	1.12µM*	-10.7%	6.1	-9.2	5.5%	1.58µM*
Cc1cc(C)cc(NC(=S)N2CCC(NC(=O)C3CCCCC3)CC2)c1	19.1%	-14.1%	-9.5	8.4	6.4%	-0.6%
CCCCCc1nc2sc3c(c2c(=O)n1NC(=O)c1ccc([N+](=O)[O-])cc1)CC(C)(C)OC3	-10.0%	8.4%	-22.1	-1.2	0.8%	10µM*
CCCCCNCC(=O)Nc1cccc(C(=O)Nc2cccc(C(F)(F)F)c2)c1	?	-2.8%	-48.1	9.3	11.9%	6.31µM*
O=C(c1ccccc1)N1N=C(c2cccs2)CC1c1ccccc1O (centres undefined)	0.3%	18.9%	7.0	-3.9	-1.7%	8.91µM*
CCOC(=O)C1=C(C)N=c2s/c(=C\c3ccc(C(=O)O)cc3)c(=O)n2C1c1ccc(OC)cc1OC (centres undefined)	?	1.1%	11.6	-0.6	-4.9%	10.6%
C=CCn1c(SCC(=O)N2CCN(C(=O)c3ccco3)CC2)nc2sc(CC)cc2c1=O	-0.4%	4.1%	?	-108.5*	1.6%	9.4%
CCN1CCOC(=O)C1CC(=O)Nc1cc(Cl)ccc1C (centres undefined)	-4.1%	-13.3%	·	·	·	-1.8%
Oc1c(Cl)cc(Cl)cc1/C=N/Nc1ncc(Br)cn1	?	4.9%	0.8	-9.5	5.9%	?
CCOc1ccc(CCNC(=O)c2cc3c(s2)-c2ccccc2OC3)cc1OCC	-16.2%	-12.3%	·	·	-8.4%	-35.2%
O=C(NC1CCCCCCC1)c1cccc(Cl)c1	-8.9%	-11.2%	2.6	-0.8	17.5%	?
Cn1c(NCCCN2CCOCC2)nc2c1c(=O)n(Cc1ccc(Cl)cc1Cl)c(=O)n2C	-4.4%	2.51µM*	-1.6	-3.1	2.3%	-13.4%
COc1cc(-c2cnc3c(NC=O)cc(-c4cccc(C(=O)NCCN(C)C)c4)cn23)cc(OC)c1OC	-8.8%	-2.8%	·	·	28.5%	28.6%
O=C(CSc1n[nH]c(-c2ccc(F)cc2)n1)NCc1ccccc1Cl	-8.9%	-4.6%	·	·	·	-25.7%
CCn1nc(C)c2c(-c3ccccc3)cc(=O)n(C(C)C(=O)Nc3ccc(OC)c(OC)c3)c21 (centres undefined)	-1.2%	-4.2%	·	·	·	10.5%
CNS(=O)(=O)c1cc(-c2nn3c(C)nnc3c3ccccc23)ccc1C	-3.6%	2.8%	·	·	·	24.5%
O=C(c1ccccc1)c1cc([N+](=O)[O-])ccc1N1CCOCC1	11.2µM*	4.7%	2.6	-0.7	?	?
